Experimental data: the OligoGym collection

target: HSPA1A; assay: pooled miR-30 sensor sort-seq; sequence = guide strand; settings: shRNA
Further: reference of the scale not given here.

Row | Sequence | sensor-assay potency score (higher = more potent)
1 | AAATTGAGAACTGACAAACAGA | -0.814
2 | TGCAAAGTCTTGAAGCTCCAAA | -0.87
3 | TTGACACTTGTCCAGCACCTTC | -1.05
4 | TCAACATTGCAAACACAGGAAA | -1.05
5 | TTGTCCAGCACCTTCTTCTTGT | 0.221
6 | TTCTTCTTGTCGGCCTCGCTGA | -0.634
7 | TTAAAAAGAAGAAATAGTCGTA | 0.533
8 | TTCAACATTGCAAACACAGGAA | 0.422
9 | TAAAAAGAAGAAATAGTCGTAA | 0.289

target: HSPA1L; assay: as above; settings: shRNA

Row | Sequence | sensor-assay potency score (higher = more potent)
10 | TAATCTTGCCCTTCAAACCTTC | -0.52
11 | TAGAGTTTTGTGATGATAGGGT | 0.798
12 | AACTTAGTCAATACCATCGAAG | -0.727
13 | TTCTTAGCACATTAAGTCCAGC | -0.826
14 | TTTATATTTCTCAGCATCCAGA | -0.719
15 | TTTATCAGACTCACTAATCTTG | 0.0614
16 | TTGGTTGTCAGAGTAGGTGGTG | 0.316
17 | TAAGTCCAGCAATCACACCTGC | -0.0929
18 | TTCTCTTATGATCAAACTCATC | -1.68
19 | TTTCTCAGCATCCAGAACCATG | -1.49
20 | TTAGTCAATACCATCGAAGAGA | -1.19
21 | TAGGGTTACACATCTGCTCCAA | 0.367
